Bioassay records: PubChem, National Center for Advancing Translational Sciences (NCATS)
G9a block – G9a (human) methyltransferase inhibition; Q96KQ7; G9a H3K9 monomethylation, AlphaScreen, 2 h; Potency, µM (top dose mostly 102 µM), most hits filed as inhibitors; hit rate 8.8% among 350,000; further: nearly all actives have a fitted effect of over 75% in size
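AlphaScreen detection with an anti-monomethyl H3K9 antibody quantified product after a 2 h room-temperature reaction containing 500 nM biotinylated H3K9 peptide, 20 µM SAM and 20 nM enzyme, which had been preincubated 15 min with compound.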
HP1b binding inh – inhibitors of HP1-beta chromodomain binding to methylated histone tails; P83916; AlphaScreen HP1-beta / biotin-H3K9me3 peptide binding; Potency, µM (doses to about 114 µM), actives largely listed as inhibitors; hit rate 0.56% among 390,000; AID 540317; further: nearly all actives have a fitted effect of over 70% in size
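AlphaScreen: HP1-beta (50 nM) preformed 30 min with biotin-H3(1-18)K9me3 peptide (50 nM) in PBS pH 7.4, 0.01% Tween-20. Compound added for 30 min at RT, then streptavidin donor/nickel chelate acceptor beads (10 ug/mL) for 30 min.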
L3MBTL1 block – L3MBTL1 (human) inhibition. Q9Y468. AlphaScreen L3MBTL1–H3K9me1 peptide binding. Potency, µM (highest dose often 57.1 µM), actives largely listed as inhibitors. hit rate 0.66% among 230,000; further: nearly all actives have a fitted effect of over 60% in size
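L3MBTL1 50 nM + b-AHA-H3(1-15)K9me1 75 nM, 30 min RT; compound added, 30 min RT; streptavidin donor/Ni-chelate acceptor beads 10 ug/mL each final, 30 min RT dark; AlphaScreen read.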
GLS inh – inhibitors of human glutaminase (GLS). O94925. GLS enzymatic activity, qHTS titration. Potency, µM (highest dose often 45.5 µM), hits mostly inhibitors. hit rate 0.21% among 410,000
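Read-out is an Amplex red fluorescence increase coupled through glutamate oxidase and HRP, measured before and after 30 min room-temperature incubation. hKGA is in 45 mM KH2PO4 (pH 8.2) with 0.02% Tween-20; glutamine added as 1mM solution.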
JMJD2A Tudor inh – blocks the human JMJD2A Tudor domain. O75164. hit rate 4.4% among 390,000. AlphaScreen JMJD2A-Tudor / H3K4me3 peptide binding. AID 504339. Potency, µM (series often up to 114 µM), usual class: inhibitors; further: nearly all actives have a fitted effect of over 50% in size
BAZ2B block – blocks human BAZ2B | AlphaScreen BAZ2B-H3K14Ac peptide displacement | Potency, µM (doses to about 114 µM), hits mostly inhibitors | hit rate 4.4% among 360,000 | AID 504333; further: nearly all actives have a fitted effect of over 60% in size
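Multi-concentration screen (max 110 uM) measuring displacement of acetylated histone H3 peptide from BAZ2B by AlphaScreen, using 50 nM protein, 50 nM peptide and 10 ug/mL streptavidin donor plus Ni-chelate acceptor beads.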
Of the large screens only hits and unclear results are named; the others gave an inactive call; ! = not active in a repeat. Only some compounds are listed: those with a hit (about 10% of all), similar ones and a draw of the others. The call rests on the fitted dose curve; in most records, active means well fitted curve in the direction sought with a large enough effect; inconclusive means small, poorly fitted or top-dose-only effect, or another doubt; inactive means no such curve, though single readings can be large; an effect the other way counts as inactive or inconclusive.

O=C(N[C@@H](Cc1ccccc1)c1nc2ccccc2[nH]1)c1cc([N+](=O)[O-])ccc1Cl	G9a block 10µM
CCn1cc(C(=O)O)c(=O)c2cc(F)c(N3CCN(C(=S)NC(=O)c4ccccc4Br)CC3)cc21	BAZ2B block 70.8µM (no result: L3MBTL1 block)
O=C(C1CCN(S(=O)(=O)Cc2ccccc2)CC1)N1CCN(c2cccc(C(F)(F)F)c2)CC1	none (no result: L3MBTL1 block)
C#CCOCCOCCOCCNc1nc(N2CCN(C(=O)CCCCCCCCCCNC(=O)[C@H]([C@@H](C)CC)n3cc(CCCCCN)nn3)CC2)nc(N2CCN(C(=O)CCCCCCCCCCNC(=O)[C@@H]([C@H](C)O)n3cc(C)nn3)CC2)n1	HP1b binding inh inconclusive, GLS inh inconclusive, JMJD2A Tudor inh 56µM, BAZ2B block 56µM
CC(C)(C)c1ccccc1OCCOCCN1CCCCCC1	GLS inh inconclusive
O=C1/C(=C/c2ccncc2)SC(=S)N1Cc1ccccc1	HP1b binding inh 45µM, JMJD2A Tudor inh 25µM, BAZ2B block 11µM (no result: G9a block)
COc1ccc2ccc3ccc(OC)c(OC(C)=O)c3c2c1	none (no result: G9a block, L3MBTL1 block, BAZ2B block)
CCc1ccc(-c2nn(CC(=O)NC3CCCCC3)c3c2cnc2ccc(OC)cc23)cc1	none (no result: L3MBTL1 block)
COC(=O)CCCCC(=O)C1C(=O)CC(C)(C)C(C(=O)OC)C1=O (configuration not stated)	G9a block inconclusive, JMJD2A Tudor inh inconclusive
Cc1cc(NC(=O)NC2(C(F)(F)F)Oc3ccc(Cl)cc3O2)no1 (configuration not stated)	G9a block 7.9µM, JMJD2A Tudor inh inconclusive
CC(=O)c1cc(NC(=O)c2ccc([N+](=O)[O-])cc2)c(=O)oc1C	G9a block 22µM
CCOc1ccc(/C=C2\SC(=S)N(CCC(=O)O)C2=O)cc1	none
CCCc1cc(-c2n[nH]c(=S)n2CC(C)C)cs1	G9a block 2µM, GLS inh inconclusive, JMJD2A Tudor inh 79µM
COc1cc(OC)cc(C(=O)N(Cc2ccco2)Cc2cccs2)c1	none (no result: G9a block, L3MBTL1 block, GLS inh, BAZ2B block)
O=C(CC(c1ccc(F)cc1)c1ccco1)Nc1nccs1 (configuration not stated)	G9a block 28µM, BAZ2B block inconclusive
Cc1ccc(-c2cc3ncc(C(=O)c4cc([N+](=O)[O-])ccc4O)cn3n2)cc1	BAZ2B block inconclusive (no result: L3MBTL1 block)
Cc1csc(SC(C)C(=O)NCC2CCCO2)n1 (configuration not stated)	G9a block 40µM
Cc1nnsc1-c1nc2ccccc2[nH]1	G9a block 28µM (no result: BAZ2B block)
S=c1[nH]nc(-c2cc(-c3ccccc3)n[nH]2)n1/N=C/c1cccs1	G9a block 1.6µM, GLS inh inconclusive, JMJD2A Tudor inh inconclusive
CC(=O)N(C)c1nnc(-c2ccccn2)s1	none
COC(=O)C1=C(C)NC(=O)/C1=C\c1cc(C)n(-c2cccc(C)c2)c1C	HP1b binding inh 20µM, JMJD2A Tudor inh 45µM, BAZ2B block 40µM (no result: L3MBTL1 block)
FCCCOc1ccc(-c2nccc(-c3ccccn3)n2)cc1	none (no result: L3MBTL1 block)
NC(=O)CSc1ncc(-c2ccc([N+](=O)[O-])cc2)[nH]1	G9a block inconclusive (no result: L3MBTL1 block)
S=c1[nH]nc(-c2ccccc2)n1/N=C/c1ccc(-c2ccccc2Cl)o1	G9a block inconclusive, JMJD2A Tudor inh inconclusive
Cc1ccc(-c2nnc(Nc3ccc(O)cc3)c3ccccc23)cc1S(=O)(=O)NCC1CCCO1 (configuration not stated)	BAZ2B block inconclusive (no result: L3MBTL1 block)
COc1ccc(C)cc1Nc1n[n+](-c2ccccc2)c(-c2ccc(OC)c(OC)c2OC)s1	JMJD2A Tudor inh inconclusive, BAZ2B block inconclusive (no result: G9a block)
O=C(O)c1ccccc1C(=O)NCC(O)c1ccccc1 (configuration not stated)	G9a block 7.9µM
O=c1[nH]c(/C=C/c2cccc3ccccc23)nc2ccccc12	none
O=C1C=CC(=O)N1Cc1ccccc1	G9a block 1.8µM, HP1b binding inh inconclusive, JMJD2A Tudor inh 25µM, BAZ2B block inconclusive (no result: L3MBTL1 block)
Cc1nc2ccc(NC(=O)c3cc([N+](=O)[O-])cc([N+](=O)[O-])c3Cl)cc2s1	G9a block 6.3µM, HP1b binding inh inconclusive, JMJD2A Tudor inh 56µM, BAZ2B block inconclusive
Cc1cc(C(=O)Nc2ccccc2N2CCOCC2)c(C)o1	G9a block 56µM
CCCCC#Cc1ccccc1CC(=O)Nc1ccccc1	G9a block 7.94µM, JMJD2A Tudor inh inconclusive, BAZ2B block inconclusive
COc1ccc(C2C(C(=O)c3ccco3)=C(O)C(=O)N2CCc2ccccc2)cc1OC (configuration not stated)	G9a block 50µM, JMJD2A Tudor inh 79µM
CCc1ccc(NC(=O)c2cc(C(C)=O)n3ccccc23)cc1	none (no result: L3MBTL1 block)
